Test results as given in PubChem BioAssay AID602233 (National Center for Advancing Translational Sciences (NCATS), 2012).
Hit rate of the full screen: of about 380,000 compounds, about 170 (0.045%) were called active. The call rests on the fitted dose curve; in most records, active means well fitted inhibition curve with a large enough effect; inconclusive means small, poorly fitted or top-dose-only effect; inactive means no such curve, though single readings can be large or run the other way. This excerpt belongs to a sample that is enriched for actives.

These molecules were tested against Phosphoglycerate kinase, glycosomal (Trypanosoma brucei brucei) (UniProt P07378) (assay: qHTS Assay to Find Inhibitors of Phosphoglycerate Kinase). Details: PGK/GAPDH coupled, Kinase-Glo luminescence, 60 min; series mostly up to 57.5 µM; activity change, negative = inhibition: at the top concentration.
Chain of Phosphoglycerate kinase, glycosomal (Trypanosoma brucei brucei) (P07378 whole entry, looked up): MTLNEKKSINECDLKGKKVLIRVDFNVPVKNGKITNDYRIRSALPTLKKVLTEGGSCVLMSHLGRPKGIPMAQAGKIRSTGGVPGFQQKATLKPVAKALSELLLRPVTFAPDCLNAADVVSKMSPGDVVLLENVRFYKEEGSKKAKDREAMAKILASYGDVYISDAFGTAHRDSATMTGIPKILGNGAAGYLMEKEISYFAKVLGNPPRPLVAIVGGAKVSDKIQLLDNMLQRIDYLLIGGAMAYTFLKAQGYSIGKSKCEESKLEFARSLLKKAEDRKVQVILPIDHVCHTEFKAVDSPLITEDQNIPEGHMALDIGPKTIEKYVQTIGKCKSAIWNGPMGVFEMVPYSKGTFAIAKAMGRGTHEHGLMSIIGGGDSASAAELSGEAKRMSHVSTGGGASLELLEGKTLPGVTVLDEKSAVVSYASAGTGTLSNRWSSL
Text: Several species of the Trypanosomatidae family of parasitic protozoans cause a spectrum of diseases throughout the tropical and subtropical world. Sleeping sickness, caused by two subspecies of Trypanosoma brucei, is endemic to areas of sub-Saharan Africa, while Chagas disease, a manifestation of Trypanosoma cruzi infection, is prevalent throughout Central and South America. In addition, many species of Leishmania are responsible for a range of cutaneous and visceral diseases, causing ulcers, destructive lesions and kalaazar, a lethal infection of the viscera. Collectively, these organisms infect 30 million people worldwide (~500 million live in endemic areas), and account for ~130,000 deaths annually. Given their debilitating and prevalent nature, trypanosomatid parasites impose a heavy medical, economic and social burden on entire populations, primarily in the developing world. The problem is further exacerbated by the fact that existing treatments have progressed little in the past 50 years, and current drugs show high toxicity and poor efficacy. […] Blood-stream stages of T. brucei are entirely dependent on glycolysis as a source of ATP, and the tricarboxylic acid cycle and oxidative phosphorylation are both repressed. Glycolysis in axenically cultured T. cruzi, representing the intracellular pathogenic stage, is also essential for these parasites. […] Previous studies have shown that the glycolytic enzyme, phosphoglycerate kinase (PGK), is a viable target for drugs to kill these parasites. […] NIH Molecular Libraries Probe Production Network [MLPCN] NIH Chemical Genomics Center [NCGC] MLPCN Grant: R03 MH093212 PI Name: Malcolm Walkinshaw, University of Edinburgh
3ul of substrate/PGK buffer (columns 1,2,5-48) are dispensed into Greiner white solid bottom 1536-well assay plates; columns 3-4 receive only TEA buffer as 0x PGK controls. Compounds are then transferred via Kalypsys pin tool equipped with 1536-pin array (10nl slotted pins, V&P Scientific, San Diego, CA). Following addition of compound, 1ul of GAPDH (100nM final concentration, all columns) is added to initiate the reaction (this upstream coupling enzyme is necessary for in-well production of PGK substrate, 1,3-bisphosphoglycerate (1,3-BPG), which is unstable and not commercially available). The plates are then incubated at room temperature for 60 minutes. Kinase-Glo Plus reagent is added (2ul) and plates incubated for 10 minutes, before being transferred to a ViewLux high-throughput CCD imager (PerkinElmer) wherein single end-point measurements of luminescence are acquired using a clear filter. All reagents are diluted in an assay buffer consisting of 100mM TEA (pH 7.6), 5mM MgCl2 and 0.01% Tween-20.
Further: nearly all actives have a fitted effect of over 60% in size.

Activity change, negative = inhibition, inactive:
COc1ccc(-c2noc(CSc3nnc(-c4ccccc4)n3-c3ccc(F)cc3)n2)c(OC)c1 -0.281%
CCCNC(=O)c1ccc2c(c1)ncn2-c1ccc(C)cc1C -4%
COC(=O)c1ccc(Cn2c(SCC(=O)N(C)c3ccccc3)nc3ccccc32)cc1 -5.74%
Cc1ccc(CN2C(=O)SC(Nc3ccccc3)C2=O)cc1 (configuration not stated) -1.1%
COc1ccc(C(=O)N2CCC(c3nc4ccccc4o3)CC2)cc1 3.31%
CC(=O)Nc1cc(C(=O)NCc2ccc(F)cc2Cl)ccc1Sc1ccc(Cl)cc1 8.65%
Cc1cc(C)c(NC(=O)c2cc3sc(Cl)cc3n2C)c(C)c1 5.73%
CCOc1ccc(NC(=O)c2c(NC(=O)Cc3ccccc3)sc3c2CCCCC3)cc1 5.92%
CCOc1ccc(-n2nc3ccc(NC(=O)c4ccc(OC)c(Cl)c4)cc3n2)cc1 9.53%
Cc1nn2c(=O)cc(COC(=O)c3ccccc3NC(=O)COc3ccccc3C)nc2s1 0.156%
CCOc1ccccc1NC(=O)c1ccc2c(c1)CCN2S(=O)(=O)c1ccc(C)cc1 -6.13%
CN1c2ccc(Cl)cc2-c2nc(SCC(=O)Nc3cc(F)ccc3F)ncc2S1(=O)=O -1.46%
CCOC(=O)C1CCCN(S(=O)(=O)c2cc(-c3cc(C)no3)ccc2OC)C1 (configuration not stated) -9.52%
Fc1ccc(-c2nn(-c3ccccc3Cl)c3c2cnc2ccccc23)cc1 -9.02%
CCc1ccccc1NC(=O)c1cnn(-c2ccc(F)cc2)c1C1CCNCC1 -3.07%
Cc1ccc(O)c(NC(=O)CCS(=O)(=O)c2nc(-c3ccc4c(c3)OCO4)cc(C(F)(F)F)n2)c1 -6.86%
COc1ccc(-c2cn3c(n2)sc2cc(C(=O)Nc4ccc(F)cc4)ccc23)cc1 -9.23%
COc1ccc(N2CCN(C(=O)c3c(C)oc4nc(C)nc(N5CCCC5)c34)CC2)cc1 -3.22%
CCOc1ccc(CNC(=O)CCc2c(C)nn(-c3ccc(N4CCCCC4)nn3)c2C)cc1 -4.7%
Cc1cccc(N2CCN(c3c(CN4CCCC4)c(=O)oc4ccccc34)CC2)c1C 1.96%
O=C(Cn1c(=O)n(Cc2ccccc2)c(=O)c2sc3ccccc3c21)Nc1ccccc1F -5.67%
O=C(NCc1cccnc1)C(=O)NCC(c1cccnc1)N1CCN(c2ccccc2)CC1 (configuration not stated) -9.1%
CCCCCn1c(CCCNC(=O)c2ccccc2OC)nc2ccccc21 2.09%
O=C(CC1N=C2c3ccccc3N=C(SCc3cccc(Cl)c3)N2C1=O)NCc1ccc2c(c1)OCO2 (configuration not stated) 1.41%
COc1cc(C(CC(=O)NCCC(C)C)N2Cc3ccccc3C2=O)cc(OC)c1OC (configuration not stated) -9.14%
CCc1ccc(NC(=O)CCCc2nnc3n(CCCOC)c(=O)c4sccc4n23)cc1 2.03%
COc1ccc(CCNc2ncnc3onc(-c4ccc(Cl)cc4)c23)c(OC)c1 -1.45%
CCc1ccc(NC(=O)N2CCN(C(=O)c3nsc4ccccc34)CC2)cc1 6.83%
Cc1oc(-c2ccccc2F)nc1CN1CCC(C(=O)NCCc2ccc(Cl)cc2)CC1 0.46%
COc1ccc(C2=CC(c3ccccc3Cl)n3nc(-c4ccc(Cl)cc4)nc3N2)cc1 (configuration not stated) 5.67%
COC(=O)c1c(NC(=O)CCCOc2ccccc2)sc2c1CCC(C)C2 (configuration not stated) 9.76%
COc1ccc(NC(=O)c2ccco2)cc1NC(=O)COc1ccc(C)c(C)c1 3.35%
COc1cccc(NC(=O)N(Cc2cn(C)c3ccccc23)C2CCCCCC2)c1 1.22%
CC1=Nc2cc(C(=O)NCc3ccc(C)cc3)ccc2Sc2ccc(Cl)cc21 1.58%
COc1ccc(NC(=O)CCNS(=O)(=O)c2ccc3c(c2)CCCC(=O)N3)cc1Cl 0.351%
COc1ccccc1CNC(=O)c1ccc(-n2c(C)cc3c2CCCC3)cc1 3.07%
CC(C)Cn1c(=O)c2ccccc2n2c(CCC(=O)N3CCN(c4cccc(Cl)c4)CC3)nnc12 -8.58%
CCc1ccccc1NC(=O)CSc1nnc(-c2ccccc2)c(-c2ccccc2)n1 9.96%
O=C(CSc1n[nH]c(-c2ccccc2)n1)N1CCCCC1 -1.92%
CCc1cccc(NC(=O)CSc2nccn2C)c1 0.152%
COc1cccc(OCCn2c(-c3ccc(Br)cc3)nc3ccccc3c2=O)c1 4.47%
O=C(CCn1c(=O)c2ccccc2n(Cc2ccc(Cl)cc2)c1=O)NCc1ccc2c(c1)OCO2 2.73%
CCOC(=O)C(Cc1ccccc1)NC(=O)CCc1c(C)nc2c(c(C)nn2-c2ccc(C)c(C)c2)c1C (configuration not stated) -8%
CCC(=O)N1CCc2cc(S(=O)(=O)NC(CC(C)C)C(=O)NCCc3cccc(C)c3)ccc21 (configuration not stated) 7.21%
Cc1ccc(CNC(=O)CCNS(=O)(=O)c2ccc3c(c2)oc(=O)n3C)cc1 1.22%
COc1ccccc1CNC(=O)c1ccc(NC(=O)N2CC(C)Sc3ccccc32)cc1 (configuration not stated) 3.38%
Cc1ccc(-n2nc(CO)c(C(=O)NCCc3ccccc3)n2)cc1 -11.4%
CCn1cc2nc(SCc3cccc(F)c3)n(CCc3ccccc3)c(=O)c2n1 -9.15%
COc1ccc(-c2nc(Cn3c(=O)cc(C)c4c(C)nn(-c5ccccc5)c43)c(C)o2)c(OC)c1 9.43%
Cc1ccc(NC(=O)Cn2cnc3nc4c(cc3c2=O)CCCC4)cc1Cl -6.55%
CCOc1ccccc1NC(=O)Cn1c2ncccc2c(=O)n1-c1ccc(C)c(C)c1 -2.74%
CC(C)(C)OC(=O)N1CCC(c2c(C(=O)Nc3ccc4c(c3)OCO4)cnn2-c2ccccc2)CC1 -5.35%
COc1ccc(-c2c(C)nn3c(N4CCC(C(=O)NCCC(C)C)CC4)cc(C)nc23)cc1OC 0.974%
CCOc1ccc(C2CC(=O)c3c([nH]c(C(=O)OCc4ccccc4)c3C)C2)cc1 (configuration not stated) 2.31%
Cc1ccccc1CNC(=O)C(=O)NCC(c1cccs1)S(=O)(=O)c1cccs1 (configuration not stated) 9.59%
CCN(Cc1ccccc1)C(=O)c1cn(-c2cccc(OC)c2)c(=O)c2ccccc12 4.13%
Cc1nc2ccccn2c(=O)c1NC(=O)c1c(F)cccc1F -8.58%
Cc1ccc(-c2nnc3c4ccccc4c(C)nn23)cc1NC(=O)c1cccc(Br)c1 7.56%
COc1ccccc1CNC(=O)CCn1c(=O)c2ccccc2n(CC(=O)Nc2ccc(Br)cc2F)c1=O -3.68%
Cc1c(C(=O)N(C)C)sc2c1c(=O)n(-c1ccc(F)cc1)c(=O)n2CC(=O)N(C)c1ccccc1 8.29%
COc1ccc(-n2c(=O)c3sc4ccccc4c3n(CC(=O)Nc3cccc(C)c3)c2=O)cc1 3.99%
O=C(Nc1ccc(F)cc1F)c1cnn(-c2ccc(F)cc2)c1-n1cccc1 -3.35%
CCOc1ccc(N(C)S(=O)(=O)c2cc(-c3cnc(C)o3)ccc2OC)cc1 2.21%
Cc1ccc(NC(=O)c2oc3ccccc3c2NC(=O)Cc2cccs2)cc1 -7.26%
O=C(Cn1cc(SCc2cccc(Cl)c2)c2ccccc21)N1CCCCC1 8.44%
Cc1cccc(NC(=O)CSc2ncc(-c3ccccc3)[nH]2)c1C 5.88%
Cc1ccc(Cn2c(=O)n(CCCC(=O)NCc3ccccc3Cl)c(=O)c3ccccc32)cc1 -2.7%
CCOC(=O)c1oc2ccc(S(=O)(=O)n3nc(-c4ccccc4OC)cc3N)cc2c1C -7.27%
COc1ccc(Cn2ccc3nc(C)c(C(=O)Nc4ccc(C)c(F)c4)cc3c2=O)cc1 -7.62%
CCCN(CCC)CCNC(=O)c1ccc2c(c1)NC(=O)C(CS(=O)(=O)Cc1cccc(Br)c1)N2 (configuration not stated) -1.96%
CC1=C(c2ccc(Cl)cc2)S(=O)(=O)N=C1N1CCN(c2cc(C)ccc2C)CC1 -10.5%
Cc1ccc(OCCSc2nc(-c3cccs3)nc3cc(=O)[nH]n23)cc1Cl -19.6%
COc1ccc(CCNS(=O)(=O)c2cc(-c3cc(C)no3)ccc2C)cc1OC 7.73%
O=C(OCc1cc(=O)n2nc(C3CC3)sc2n1)c1ccccc1Cl -8.07%
COc1cc(C(=O)NCC(c2ccc(Cl)cc2)N2CCOCC2)cc(OC)c1OC (configuration not stated) 1.64%
Cc1cc(C)c(/C=C/c2onc(C)c2S(=O)(=O)N2CCC(C(=O)Nc3ccc(Cl)cc3C)CC2)c(C)c1 1.64%

outcome, inactive:
Cc1ccc(-n2ncc3c(NCCCn4ccnc4)ncnc32)cc1Cl
CCOc1ccc(CCNC(=O)c2c(C)oc3ncn(C)c(=O)c23)cc1
Cc1ccccc1CSc1nc(-c2ccccc2)nc2c1Cc1c(CO)cnc(C)c1O2
CCCSc1nc2sc3c(c2c(=O)n1-c1cccc(Br)c1)CC(C)(C)OC3
Cn1c(=O)c2c(SCC(=O)N3CCc4ccccc43)nc(-c3ccc(Cl)cc3)nc2n(C)c1=O
COC(=O)c1c(NC(=O)C(C)Oc2ccc(Cl)c(C)c2)sc(C)c1C (configuration not stated)
CC(=O)c1ccc(NC(=O)c2nc(-c3ccc(C)cc3)n3c2CCCCC3)cc1
CC(C)(C)c1ccc(OCC(=O)N2CCC(c3nc4ccccc4s3)CC2)cc1
NC(=O)[C@H]1CC2(CC(c3cccc(NC(=O)[C@H]4CCC(=O)N4)c3)=NO2)CN1C(=O)c1ccccc1C(=O)c1ccccc1 (some centres not stated)
COc1ccc(CCNC(=O)c2cn(C)c3ccc(S(=O)(=O)N(C)C4CCCCC4)cc3c2=O)cc1OC
NS(=O)(=O)c1ccc(NC(=O)C(=O)Nc2ccc3nc4n(c(=O)c3c2)CCCCC4)cc1
CCOC(=O)C1CCCN(CC(=O)Nc2cc(C)c3c(=O)oc4ccccc4c3n2)C1 (configuration not stated)
COc1ccc(C2C(=O)N(C3CCCCCC3)CC(=O)N2CCc2ccc(Cl)cc2)cc1OC (configuration not stated)
Cc1ccc(NC(=O)c2oc3ccc(S(=O)(=O)N4CCCCC4)cc3c2C)cc1Cl
Cc1c(Cl)cccc1NC(=O)C(=O)NCCc1csc2nc(-c3ccccc3F)nn12
CCOc1ccc(NC(=O)Cn2cc(C(=O)c3ccc(C)cc3)c(=O)c3cc4c(cc32)OCCO4)cc1
Cc1cc(C)cc(NC(=O)CSc2oc(-c3ccccc3)nc2S(=O)(=O)c2ccc(Cl)cc2)c1
CCCN1CCN(CCCNC(=O)c2cnn(-c3ccc(C)cc3)c2-n2cccc2)CC1
O=C(NCc1ccc(F)cc1)c1ccc(Cn2c(SCc3ccc(F)cc3)nc3cccnc32)cc1
CCc1ccc(NC(=O)CN2CCSc3ccc(S(=O)(=O)N4CCCC4)cc32)cc1
Cc1nn2c(=O)cc(COC(=O)c3cccc(NC(=O)COc4ccccc4Cl)c3)nc2s1
